# Laboratory results taken from PubChem BioAssay AID540333 (Southern Research Specialized Biocontainment Screening …, 2011).
# In all, about 10,000 compounds went through this assay and about 320 (3.2%) were called active. This is one part of a sample in which actives are shown more often than they occur. Cut-off read from the data, not from the text of the source: active = CPE inhibition mostly above about 9.1% (no sharp cut-off); inactive = mostly below about 7.2%.
# Test: Dengue virus cytopathic effect inhibitors, cell-based, CPE readout, HTS (AID 540333)
# Conditions: Dengue virus CPE inhibition in host cells, at 20 µM; stronger effect = higher value
row,Structure (SMILES),CPE inhibition
1,CC1=C(C#N)C(c2ccccc2)C2=C(N1)c1ccccc1C2=O (stereo unspecified),1.29% (inactive)
2,CCOc1ccc(S(=O)(=O)c2c(C(=O)c3ccc(C)cc3)cnc3cc4c(cc23)OCCO4)cc1,3.02% (inactive)
3,COc1cc(/C=C2/C(=O)NN(c3ccc(Cl)cc3)C2=O)ccc1OC(=O)c1ccco1,8.14% (active)
4,CC(C)[C@H](NS(=O)(=O)c1ccccc1)C(=O)OCC(=O)Nc1ccccc1Sc1ccccc1,24.5% (active)
5,CC(OC(=O)/C=C/c1ccco1)C(=O)Nc1cccc([N+](=O)[O-])c1 (stereo unspecified),0.7% (inactive)
6,CCOc1ccc(N2C(=O)/C(=C/c3ccco3)N(C)C2=S)cc1,3.13% (inactive)
7,CC(C)CC(=O)NC(Nc1ccc([N+](=O)[O-])cc1)C(Cl)(Cl)Cl (stereo unspecified),6.29% (inactive)
8,CCOC(=O)c1c(NC(=O)C2=C(C)NC(=S)NC2c2ccc(F)cc2F)sc(C)c1C (stereo unspecified),32.4% (active)
9,C=CCn1c(SCc2ccc(C(=O)Nc3nccs3)cc2)nnc1-c1ccc(C)c(Cl)c1,0.44% (inactive)
10,CCOc1ccccc1NC(=S)N(Cc1cc2ccc(C)cc2[nH]c1=O)CC1CCCN1CC (stereo unspecified),inactive
11,O=C(c1ccc(COc2ccc(Br)cc2)o1)N1N=C(C(F)F)CC1(O)C(F)F (stereo unspecified),2.42% (inactive)
12,CCNC(=S)N/N=C(\C)c1cc2ccccc2o1,0.995% (inactive)
13,O=C(O)CSC(=S)N1CCCCC1,0.795% (inactive)
14,O=C1CN(C(=O)COc2ccc(Br)cc2F)c2ccccc2N1,inactive
15,Cc1nc2sc(C(c3ccc(F)cc3)N3CCN(C(=O)c4ccco4)CC3)c(O)n2n1 (stereo unspecified),0.39% (inactive)
16,O=c1nc2s/c(=C\c3ccc(-c4ccccc4[N+](=O)[O-])o3)c(=O)n2nc1-c1ccccc1,inactive
17,CC(=O)NC(Cc1ccccc1)C(=O)OCC(=O)c1ccc(Br)cc1 (stereo unspecified),inactive
18,O=C(CCCC(=O)N1CCN(c2ccc([N+](=O)[O-])cc2)CC1)c1ccccc1,0.355% (inactive)
19,CC(C)(C)c1ccc(OCC(=O)N/N=C/c2ccc(N3CCOCC3)cc2)cc1,1.86% (inactive)
20,CC1(C)CC(=O)C2=C(C1)NC1=C(C(=O)c3ccccc31)C2c1ccc(O)cc1 (stereo unspecified),2.13% (inactive)
21,O=C(Nc1ccn(-c2ccccc2)n1)c1ccc(Cl)cc1,0.155% (inactive)
22,CCN1C(=O)[C@H]2[C@@H](c3ccc(C)cc3)N3C(=O)N(c4ccc(OC)cc4)C(=O)[C@@]3(CC)[C@H]2C1=O,0.62% (inactive)
23,N#Cc1ccsc1NC(=O)CN(Cc1ccccc1)Cc1ccccc1,9.87% (active)

row,Structure (SMILES),CPE inhibition
1,COc1cc(CN(C2CCCCC2)S(=O)(=O)c2ccc(S(=O)(=O)N(C)C3CCCCC3)cc2)cc(OC)c1OC,inactive
2,C=CCC(C(=O)Oc1c(C(C)(C)C)cc(C)cc1C(C)(C)C)c1ccccc1 (stereo unspecified),12.5% (active)
3,CCOC(=O)C1=C(Nc2ccccc2)CC(C)(O)C(C(=O)OCC)C1c1ccccc1 (stereo unspecified),0.14% (inactive)
4,O=C(COC(=O)c1ccccc1-c1nc2ccccc2s1)NC1CCS(=O)(=O)C1 (stereo unspecified),inactive
5,O=C(CNC(=O)c1ccc2ccccc2c1)OCC(=O)N1CCN(S(=O)(=O)c2ccc3ccccc3c2)CC1,inactive
6,COc1ccc(NCc2nnc(SCC(=O)Nc3nc(-c4ccccc4)cs3)n2-c2ccccc2)cc1,inactive
7,CN(c1cccc(NC(=O)CN(c2cccc(Cl)c2)S(=O)(=O)c2ccccc2)c1)S(C)(=O)=O,3.62% (inactive)
8,O=S(=O)(c1ccc(F)cc1)N1CCN(C(=S)NCc2ccco2)CC1,0.8% (inactive)
9,COc1ccc(C(=O)N(CC2CCCO2)C(C(=O)NCCC(C)C)c2ccc(C)cc2)cc1OC (stereo unspecified),inactive
10,O=C(CN1CCN(C(=S)NC2CCCC2)CC1)Nc1ccc(Oc2ccccc2)cc1,12.1% (active)
11,COC(=O)[C@@]12CCCCN1[C@H](c1ccc(-c3ccc(Cl)c(Cl)c3)cc1)[C@H]1C(=O)N(C)C(=O)[C@H]12,26.6% (active)
12,Cc1cccc(/C=N/Nc2cc(N3CCOCC3)nc(N3CCOCC3)n2)c1,inactive
13,O=C(CCc1ccc(Oc2cc([N+](=O)[O-])cc([N+](=O)[O-])c2)cc1)N1CCCCCC1,12.4% (active)
14,CCOc1ccccc1NC(=S)NNS(=O)(=O)c1c(C)cc(C)cc1C,inactive
15,COc1ccc([C@@H]2[C@@H]3C(=O)N(C(C)(C)C)C(=O)[C@@H]3[C@]3(C)C(=O)N(c4cccc(Cl)c4)C(=O)N23)cc1,0.865% (inactive)
16,CC1CCCC(NC(=S)NC(=O)c2ccccc2Br)C1C (stereo unspecified),21.1% (active)
17,COc1ccc(-c2nc3ccccn3c2/N=C/c2ccc(OC)c(OC)c2)cc1O,0.31% (inactive)
18,COc1ccc(CNc2nc(-c3ccccc3)nn2C(=O)c2ccc([N+](=O)[O-])cc2)cc1,inactive
19,COc1ccc(N=C2SC(CC(=O)Nc3ccccc3F)C(=O)N2Cc2ccco2)cc1 (stereo unspecified),0.295% (inactive)
20,CCn1c(SCC(=O)N/N=C/c2ccc(C)o2)nnc1-c1ccc(C(C)(C)C)cc1,0.345% (inactive)
21,COc1ccc(CNC(=O)COC(=O)C2CCC(C(C)(C)C)CC2)cc1 (stereo unspecified),24.9% (active)
22,O=C(C[n+]1cc(-c2ccc(Cl)c(Cl)c2)n2c1CCC2)N1c2ccccc2Sc2ccccc21,15.1% (active)
23,COc1cc(/C(C)=N/NC(=S)NC(C)C)cc(OC)c1OC,inactive
